Holding throughout (test): NCI-60 one-dose screen, 48 h (100 = growth as untreated, 0 = no growth, -100 = all killed)
One assay concerns NCI-H226 lung. The following applies: 10 µM.
The next assay deals with NCI-H322M lung. The following applies: 10 µM unless noted.
For the next assay, the system named is HOP-62 NSCLC. The following applies: 10 µM unless noted.
Another assay concerns NCI-H460 lung. The following applies: 10 µM unless noted.
For another assay, the system named is HOP-92 NSCLC. The following applies: 10 µM unless noted.
The test system of another assay is NCI-H522 lung. The following applies: 10 µM.
For another assay, the system named is A549/ATCC NSCLC. The following applies: 10 µM unless noted.
Another assay concerns 786-0 renal. The following applies: 10 µM unless noted.
The next assay concerns COLO 205 colon. The following applies: 10 µM unless noted.

Compounds without any hit were thinned out: in the full panel of roughly 83,000, 20% have a hit.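 How to read the values: 0–100, growth inhibition (40 = 60% inhibited); 0, no net growth; -100 to 0, cell death (-40 = 40% of starting cells died; -100 = all dead).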 A number with no mark means an inactive call. Calls of active or inactive are those of the source. Rule for the calls: active = growth percent below 10; inactive = the rest.

Regarding `COc1ccc(C2CC(c3cc(OC)c(OC)c(OC)c3)=NN2c2ccc(S(N)(=O)=O)cc2)cc1` (centres undefined), the growth in the assay with NCI-H226 lung is 61.9%; in the assay with NCI-H322M lung it was 67.6%; with HOP-62 NSCLC, 67.3%; in the assay with NCI-H460 lung, 58.8%; in the assay with HOP-92 NSCLC, 27.8%; in the assay with NCI-H522 lung it was 66.9%. Further, the growth is 44.5% with A549/ATCC NSCLC, 66.6% with 786-0 renal and 75.6% in the assay on COLO 205 colon.
As for `O=C1C(Cl)=C(NCCCN2CCOCC2)C(=O)c2ccccc21`, the growth in the assay on NCI-H226 lung is 107%; in the assay on NCI-H322M lung it was 98.5%; with HOP-62 NSCLC, 120%; with NCI-H460 lung it was 99.2%; with HOP-92 NSCLC, 106%; in the assay with NCI-H522 lung, 89.9%. In addition, the growth was 98.8% with A549/ATCC NSCLC, 113% in the assay with 786-0 renal and 86.9% with COLO 205 colon.
With `COc1c(Cl)ccc2c(-c3nc4cc(Cl)c(F)cc4s3)cc(=O)oc12`, the growth in the assay with NCI-H226 lung was 94.8%; in the assay on NCI-H322M lung it was 106%; in the assay with HOP-62 NSCLC, 86.6%; with NCI-H460 lung it was 99.2%; in the assay with NCI-H522 lung it was -78.2% (active); with A549/ATCC NSCLC, 78%. In addition, the results for the growth in the assay on 786-0 renal and in the assay with COLO 205 colon were -43.3% (active) and 124%, respectively.
As for `O=C1/C(=C/c2ccc(F)cc2)CN(Cc2cn(CCNc3ccnc4cc(Cl)ccc34)nn2)C/C1=C\c1ccc(F)cc1`, the growth with NCI-H226 lung was -62.3% (active); in the assay on NCI-H322M lung it was -0.345% (active); in the assay on HOP-62 NSCLC it was -55.3% (active); in the assay on NCI-H460 lung it was -42.8% (active); in the assay on NCI-H522 lung, -75.4% (active); in the assay with A549/ATCC NSCLC, -31.3% (active). The figures for the growth with 786-0 renal and in the assay on COLO 205 colon were -66.2% (active) and -53.4% (active), respectively.
Take `C[C@@H](Oc1cc(-c2cnn(C3CC4(CCCNC4)C3)c2)cnc1N)c1c(Cl)ccc(F)c1Cl` (some centres undefined): the growth in the assay on NCI-H226 lung was 58.8%; with NCI-H322M lung it was 58.9%; with HOP-62 NSCLC, 54%; with NCI-H460 lung it was 0.489% (active); in the assay with HOP-92 NSCLC, -7.41% (active); with NCI-H522 lung it was 23.6%. For the same compound, the growth with A549/ATCC NSCLC is 16.6%; in the assay with 786-0 renal it was 25.2%; in the assay on COLO 205 colon, -30.9% (active).
Regarding `COc1ccc(-c2nn(-c3ccc(NC(=O)c4ccc(Cl)c(Cl)c4)cc3)cc2-c2ccncc2)cc1Cl`, the growth with NCI-H226 lung is 75.8%; in the assay on NCI-H322M lung, 69.1%; in the assay on HOP-62 NSCLC, 6.02% (active); with NCI-H460 lung, 20.6%; with HOP-92 NSCLC, 37.1%; with NCI-H522 lung, 54.3%. Moreover, the growth with A549/ATCC NSCLC is 42.7%; in the assay with 786-0 renal, -33% (active); with COLO 205 colon, -27.2% (active).
For `COc1ccc(/C=C2\CN(Cc3cn(CCCNc4ccnc5cc(Cl)ccc45)nn3)C/C(=C\c3ccc(OC)c(OC)c3)C2=O)cc1OC`, the growth in the assay with NCI-H226 lung is -52.4% (active); in the assay on NCI-H322M lung, 22.7%; with HOP-62 NSCLC, -1.63% (active); in the assay with NCI-H460 lung, -5.13% (active); in the assay on HOP-92 NSCLC, 25.5%; in the assay with NCI-H522 lung, 0.468% (active). The values for the growth in the assay with A549/ATCC NSCLC, in the assay with 786-0 renal and in the assay with COLO 205 colon were 5.33% (active), -1.83% (active) and 1.93% (active), respectively.
In the case of `CCSc1nnc2c3cc(Br)ccc3n(C)c2n1`, the growth with NCI-H226 lung is 93.6%; with NCI-H322M lung, 101%; with HOP-62 NSCLC, 82.7%; in the assay on NCI-H460 lung, 102%; in the assay with NCI-H522 lung it was 99.5%; in the assay on A549/ATCC NSCLC, 102%. Further, the growth with 786-0 renal and with COLO 205 colon was 102% each time.
With `O=C(O)C[C@H](O)C[C@H](O)/C=C/c1c(C2CC2)nc2ccccc2c1-c1ccc(F)cc1`, the growth was 65.6% in the assay with NCI-H226 lung; 58.1% in the assay with NCI-H322M lung; 84.9% in the assay on HOP-62 NSCLC; 94.4% with NCI-H460 lung; -12% (active) in the assay with HOP-92 NSCLC; 53.7% in the assay on NCI-H522 lung. Also, the growth in the assay with A549/ATCC NSCLC is 105%; in the assay with 786-0 renal, 91.9%; in the assay on COLO 205 colon it was 102%.
Take `CN1CCc2cccc3c2C1Cc1ccc(O)c(O)c1-3` (centres undefined): the growth was 80.8% with NCI-H226 lung; 109% in the assay with NCI-H322M lung; 87.8% in the assay with HOP-62 NSCLC; 111% in the assay with NCI-H460 lung; 106% with HOP-92 NSCLC; 39.5% in the assay with NCI-H522 lung. In addition, the growth in the assay with A549/ATCC NSCLC is 95.6%; with 786-0 renal it was 86.2%; with COLO 205 colon, 90.5%.
In the case of `Cc1nc(NC(=O)COc2cccc(/C=C3\COc4ccccc4C3=O)c2)sc1C`, the growth in the assay on NCI-H226 lung is 83.2%; with NCI-H322M lung it was 58.6%; in the assay on HOP-62 NSCLC, 71.9%; with NCI-H460 lung it was 9.93% (active); in the assay with HOP-92 NSCLC, -20.3% (active); with NCI-H522 lung, -49.6% (active). In addition, the results for the growth in the assay on A549/ATCC NSCLC, in the assay on 786-0 renal and in the assay on COLO 205 colon were 30.1%, 72.1% and 16.6%, respectively.
Take `O=C(COc1ccc(/C=C2\CSc3ccccc3C2=O)cc1)c1ccc(Cl)cc1`: the growth in the assay with NCI-H226 lung was 97.9%; in the assay on NCI-H322M lung, 111%; with HOP-62 NSCLC, 94.4%; in the assay with NCI-H460 lung, 115%; in the assay with HOP-92 NSCLC it was 122%; in the assay on NCI-H522 lung, 99.4%. Also, the growth in the assay with A549/ATCC NSCLC is 101%; in the assay on 786-0 renal, 105%; in the assay with COLO 205 colon, 103%.
Take `CN1CCc2c(Sc3ccc(C(=O)NO)cc3)c3ccccc3n2C1`: the growth with NCI-H226 lung was 62.1%; in the assay with NCI-H322M lung, 67.8%; in the assay with HOP-62 NSCLC it was 66.8%; in the assay on NCI-H460 lung, 40.3%; in the assay with HOP-92 NSCLC, 52.6%; with A549/ATCC NSCLC it was 52.1%. In the assay with 786-0 renal, the growth is 75.3%.
For `CN1CCn2c(c(Sc3ccc(C(=O)NO)cc3)c3ccccc32)C1=O`, the growth with NCI-H226 lung was -8.32% (active); in the assay with NCI-H322M lung it was 53%; in the assay on HOP-62 NSCLC, 21.3%; with NCI-H460 lung, 20.4%; in the assay with NCI-H522 lung it was -97.3% (active); in the assay on A549/ATCC NSCLC, 62%. Moreover, the growth with 786-0 renal was 39.8%; in the assay with COLO 205 colon it was 1.64% (active).
With `COc1cccc(C2C3=C(COC3=O)N(CCO)c3cc4c(cc32)CCC4)c1` (centres undefined), the growth is 13.4% with NCI-H226 lung; 30.3% with NCI-H322M lung; 19.2% in the assay on HOP-62 NSCLC; 1.42% (active) in the assay with NCI-H460 lung; 48.2% with HOP-92 NSCLC; -50.4% (active) in the assay with NCI-H522 lung. Further, the growth in the assay on A549/ATCC NSCLC is 12.1%; with 786-0 renal, 0.563% (active); with COLO 205 colon, -78.5% (active).

For the origin of these results see PubChem BioAssay (NCI).
